# From PubChem BioAssay (NCI)
# Compounds without any hit were thinned out: in the full panel of roughly 83,000, 20% have a hit.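 How to read the values: 0–100, growth inhibition (40 = 60% inhibited); 0, no net growth; -100 to 0, cell death (-40 = 40% of starting cells died; -100 = all dead).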 A number with no mark means an inactive call. Activity calls are given as the source filed them. Rule for the calls: active = growth percent below 10; inactive = the rest.
# Tests used:
# Assay in all cases: NCI-60 one-dose screen, 48 h (100 = growth as untreated, 0 = no growth, -100 = all killed)
# Conditions in all cases: 10 µM unless noted
# SK-MEL-2 melanoma = tested on: SK-MEL-2 melanoma
# EKVX NSCLC = tested on: EKVX NSCLC
# SN12C renal = tested on: SN12C renal
# UO-31 renal = tested on: UO-31 renal
# TK-10 renal = tested on: TK-10 renal
# ACHN renal = tested on: ACHN renal
# CAKI-1 renal = tested on: CAKI-1 renal
# A498 renal = tested on: A498 renal
# CCRF-CEM leukemia = tested on: CCRF-CEM leukemia
# MOLT-4 leukemia = tested on: MOLT-4 leukemia
# SR leukemia = tested on: SR leukemia
# RPMI-8226 leukemia = tested on: RPMI-8226 leukemia
# OVCAR-8 ovarian = tested on: OVCAR-8 ovarian
# OVCAR-4 ovarian = tested on: OVCAR-4 ovarian
# SK-OV-3 ovarian = tested on: SK-OV-3 ovarian
# IGROV1 ovarian = tested on: IGROV1 ovarian
# OVCAR-3 ovarian = tested on: OVCAR-3 ovarian
# HS 578T breast = tested on: HS 578T breast
# NCI/ADR-RES ovarian = tested on: NCI/ADR-RES ovarian
# OVCAR-5 ovarian = tested on: OVCAR-5 ovarian
Structure (SMILES),growth (SK-MEL-2 melanoma),growth (EKVX NSCLC),growth (SN12C renal),growth (UO-31 renal),growth (TK-10 renal),growth (ACHN renal),growth (CAKI-1 renal),growth (A498 renal),growth (CCRF-CEM leukemia),growth (MOLT-4 leukemia),growth (SR leukemia),growth (RPMI-8226 leukemia),growth (OVCAR-8 ovarian),growth (OVCAR-4 ovarian),growth (SK-OV-3 ovarian),growth (IGROV1 ovarian),growth (OVCAR-3 ovarian),growth (HS 578T breast),growth (NCI/ADR-RES ovarian),growth (OVCAR-5 ovarian)
COc1cc(-c2nc3cc(Cl)c(Cl)cc3[nH]2)ccc1OCC(=O)N=Nc1c(O)[nH]c2ccc([N+](=O)[O-])cc12,102%,96.2%,81.2%,91.1%,124%,104%,97.2%,109%,21.6%,74.2%,23.9%,101%,69.3%,71.7%,77%,87.1%,36.1%,68.2%,109%,–
C/C(=C(/c1ccc(Cl)cc1)c1ccc(OCCN2CCCC2)cc1)c1ccc(Cl)cc1,93.9%,90.7%,85.5%,65.7%,94.6%,104%,88.5%,97.9%,61.7%,62.9%,4.02% (active),57.8%,88.8%,95.1%,108%,81.1%,88.3%,90.9%,90.4%,–
O=[N+]([O-])c1ccc(N/N=C(/C(=N/Nc2ccc([N+](=O)[O-])cc2)c2ccccc2)c2ccccc2)cc1,11.2%,94.1%,81.4%,51.8%,94.4%,-1.56% (active),53.7%,101%,90.9%,73.9%,–,101%,60.4%,116%,85.6%,76.4%,120%,101%,63.7%,82.5%
COc1cc(-c2nc(SCCC(C)C)nc(Nc3ccccc3Cl)c2C#N)cc(OC)c1OC,101%,93.3%,90%,69.7%,125%,97.1%,78.9%,85.3%,92.1%,87.4%,102%,101%,101%,90.2%,120%,91.6%,105%,95.6%,101%,–
Cc1ccc(-c2nn(-c3ccccc3)cc2C=C2C(=O)ON=C2C(C)C)cc1,84.5%,102%,75.9%,72%,86.9%,89.3%,61.3%,84.9%,1.71% (active),-15.6% (active),–,-23.1% (active),59.7%,85.4%,110%,54.7%,87.7%,56.4%,96.4%,104%
COc1cc(-c2cc(-c3cccs3)c(C#N)c(N3CCOCC3)n2)cc(OC)c1OC,95.6%,88.1%,77.9%,58.9%,92.5%,71.2%,66.5%,66.4%,38.8%,28.3%,–,44.2%,74.3%,85.8%,141%,73.5%,149%,90.6%,58.2%,96.4%
COc1cc(CNS(=O)(=O)c2ccc(C)cc2)ccc1OCc1cn(-c2ccc(F)cc2)nn1,104%,80.3%,92.2%,63.9%,116%,93.2%,89.6%,54.1%,79.9%,78.2%,78.9%,61.1%,95.5%,72.2%,85.2%,94.1%,91.1%,97.8%,85.8%,–
O=C(/C=C/c1cccs1)c1ccc(Cl)nc1,98%,102%,103%,93.5%,84.2%,106%,94%,85.6%,91.4%,99.6%,82.5%,4.19% (active),99.3%,104%,95.7%,107%,116%,105%,108%,–
Cc1ccc(-c2nc(N3CCNCC3)c3oc(-c4ccccc4)nc3n2)cc1,61.2%,101%,-84.3% (active),-90.6% (active),-98.6% (active),-99.8% (active),40.5%,95.7%,-76% (active),-68.8% (active),-44% (active),-54.7% (active),-66.4% (active),-51.6% (active),87.4%,-68% (active),-89.5% (active),-7.69% (active),-23.1% (active),–
CC[C@]12C=CCN3CC[C@@]4(c5cc(NC(=O)CCC(=O)OCc6cn(Cc7ccc(F)cc7)nn6)c(OC)cc5N(C)[C@H]4[C@@](O)(C(=O)OC)[C@@H]1OC(C)=O)[C@@H]32,109%,101%,96.4%,85.8%,94%,101%,89.7%,109%,102%,104%,94.2%,104%,103%,–,90.7%,108%,104%,108%,109%,–
O=[N+]([O-])/C(=C/C=C/c1ccccc1)c1ccccc1,86.5%,92.7%,66.5%,-44.4% (active),91.1%,10.6%,51.2%,50.4%,36.5%,34.4%,–,35.8%,77.6%,77.2%,97.1%,-4.26% (active),1.93% (active),56.8%,78.3%,87.9%
CCSc1nc(NC)c2cc(-c3ccc(C(F)(F)F)cc3)ccc2n1,98.2%,96.6%,95.1%,92.2%,121%,97.6%,96.3%,112%,95.6%,93.4%,–,94.8%,102%,96.2%,96.1%,97.2%,110%,101%,106%,104%
N#Cc1c(-c2ccc(Cl)cc2)nc(NN=Cc2cccc(O)c2)nc1N1CCOCC1,91.5%,66.6%,78.3%,35.7%,79%,60.9%,60.5%,75.1%,36.2%,39.8%,–,37.4%,65.4%,72.4%,98%,64.9%,77.7%,89.4%,64.9%,97.4%
CS(=O)(=O)C1=CN(CCO)C(=O)N2CCCN=C12,111%,100%,99.7%,78%,109%,103%,98%,88%,114%,106%,–,119%,108%,115%,97.5%,102%,105%,97%,106%,99.4%
C#CCOc1ccc2ncnc(Nc3ccc(NC(=O)CCl)cc3)c2c1,-7.65% (active),-0.0323% (active),-13.2% (active),-25.8% (active),1.64% (active),-51.2% (active),35.8%,55.9%,-23.7% (active),-8.27% (active),-7.69% (active),-16.7% (active),2.5% (active),-17.5% (active),22.4%,-55.3% (active),-38.6% (active),27.6%,7.93% (active),–
O=C(CN1C(=O)CCC1=O)Nc1ncc(Cc2ccc(F)cc2)s1,100%,92.6%,98.8%,76%,101%,98.6%,91.5%,105%,105%,102%,99.9%,105%,107%,–,110%,101%,103%,101%,100%,–
